Reference: PubChem BioAssay (NCATS)
Results filed as inconclusive are left out. Where a call stands in place of a potency, no number is given. Values without a mark were called inactive. Activity calls are given as the source filed them. The call rests on the fitted dose curve; in most records, active means well fitted cell-killing curve with a large enough effect; inconclusive means small, poorly fitted or top-dose-only effect, or effect the other way; inactive means flat fitted curve, though single readings scatter.

The molecules below were run on OV90 (assay: Primary qHTS to identify gynecologic anti-cancer compounds using libraries of approved drugs and bioactive compounds (AID 1345084; further: nearly all actives have a fitted effect of over 55% in size)). Details: Gynecologic cancer cell panel viability, ATPlite luminescence, 48 h; series mostly up to 57.5 µM.
Summary of the method: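 Cells, 1,000 per well, plated 16 h, then exposed 48 h at 37 C to compounds. Viability by ATPlite luminescence after 15 min at room temperature.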

Row | SMILES | Potency | activity change, negative = cytotoxicity
1 | COc1cccc(Cn2ncc3c4sc(S(C)=O)cc4n(C)c3c2=O)c1 (centres undefined) | inactive | 
2 | CC(C)CC(=O)O[C@@H]1O[C@H](CO)[C@@H](O[C@H]2O[C@H](C)[C@@H](N[C@H]3C=C(CO)[C@@H](O[C@H]4O[C@H](CO)[C@@H](O[C@H]5O[C@H](CO)[C@@H](O[C@H]6O[C@H](CO)[C@@H](O)[C@H](O)[C@H]6O)[C@H](O)[C@H]5O)[C@H](O)[C@H]4O)[C@H](O)[C@H]3O)[C@H](O)[C@H]2O)[C@H](O)[C@H]1O |  | 4.33% [at 11.6 µM]
3 | COc1ccc(C2COc3cc(O)ccc3C2)c(O)c1OC (centres undefined) | inactive | 
4 | CCN1CCN(C(=O)N[C@@H](C(=O)N[C@@H]2C(=O)N3[C@@H]2SC(C)(C)[C@@H]3C(=O)O)c2ccccc2)C(=O)C1=O | inactive | 
5 | COc1ccc(/C=C/C(N)=O)cc1OC | inactive | 
6 | N[C@@H](CC(=O)Nc1ccc(Oc2cc(F)c(F)cc2Br)cc1)C(=O)O | inactive | 
7 | COc1cc(O)cc2c1C(=O)OC(C)C2 (centres undefined) | inactive | 
8 | COc1cc(/C=C/C(=O)O[C@@H]2C[C@](O)(C(=O)O)C[C@@H](O)[C@H]2O)ccc1O | inactive | 
9 | Cc1cn(C[C@H](N)C(=O)O)c(=O)n(Cc2ccsc2C(=O)O)c1=O | inactive | 
10 | CC(O)C1CCC2C3CCC4CC(OC5OC(C(=O)O)C(O)C(O)C5O)CCC4(C)C3CCC12C (centres undefined) | inactive | 
11 | C/C=C1/[C@H](O[C@@H]2O[C@H](CO)[C@@H](O)[C@H](O)[C@H]2O)OC=C2C(=O)O[C@@H]3C[C@@H](C(C)CO)[C@H](COC(=O)C[C@H]21)[C@H]3C (some centres undefined) | inactive | 
12 | COc1ccc(NC(=O)c2ccc(-c3ccc(C(N)=O)cc3C)cc2)cc1N1CCN(C)CC1 | inactive | 
13 | Cc1cccc(-c2nn3c(c2-c2ccnc4ccc(C(N)=O)cc24)CCC3)n1 | inactive | 
14 | CC1(C)CC[C@]2(C(=O)OC3OC(CO)C(O)C(O)C3O)CC[C@]3(C)C(=CCC4[C@@]5(C)C[C@@H](O)[C@H](OC6OC(C(=O)O)C(O)C(O)C6O)C(C)(C)C5CC[C@]43C)[C@@H]2C1 (some centres undefined) |  | 1.98% [at 11.6 µM]
15 | O=C(NCC(=O)N1CCCC1)Nc1ccc2ccccc2c1 | inactive | 
16 | O=C(c1c2ccccc2cc2ccccc12)N1CCC(N2CCC[C@@H](C(=O)N3CCOCC3)C2)CC1 | inactive | 
17 | CC(C)c1ccc2c(c1)C(O)CC1C(C)(CO)CCCC21C (centres undefined) | inactive | 
18 | C=CCc1cc(OC)c(OC(C)C(O)c2ccc(O)c(OC)c2)c(OC)c1 (centres undefined) | inactive | 
19 | COc1cc(O)cc(O[C@@H]2O[C@H](CO)[C@@H](O[C@@H]3OC[C@](O)(CO)[C@H]3O)[C@H](O)[C@H]2O)c1OC | inactive | 
20 | CC1(C)COC(=O)[C@@H]1O[C@@H]1O[C@H](CO)[C@@H](O)[C@H](O)[C@H]1O | inactive | 

Row | SMILES | Potency | activity change, negative = cytotoxicity
21 | C[C@@H]1O[C@@H](O[C@H]2[C@@H]3C=CO[C@@H](O[C@@H]4O[C@H](CO)[C@@H](O)[C@H](O)[C@H]4O)[C@@H]3[C@@]3(CO)O[C@@H]23)[C@H](O)[C@H](O)[C@H]1OC(=O)/C=C/c1ccc(O)cc1 | inactive | 
22 | Cc1c(NC(=O)N2CCOCC2)ccc2c1c1ccccc1n2C(C)C | inactive | 
23 | COC(=O)C1=COC(OC2OC(CO)C(O)C(O)C2O)C2C(COC(=O)/C=C/c3ccc(O)c(O)c3)C(O)C(O)C12 (centres undefined) | inactive | 
24 | O=C(OC[C@H]1O[C@H](O[C@]2(CO)O[C@H](CO)[C@@H](O)[C@@H]2O)[C@H](O)[C@@H](O)[C@@H]1O)c1ccc(O)cc1 | inactive | 
25 | C=CC(C)(O)C1CC2C3(C)CCCC(C)(C)C3C(O)C(O)C2(C)O1 (centres undefined) | inactive | 
26 | CC1CC(=O)[C@]2(O)C(C(=O)OCCc3ccc(O)c(O)c3)=CO[C@@H](O[C@@H]3O[C@H](CO)[C@@H](O)[C@H](O)[C@H]3O)[C@H]12 (some centres undefined) | inactive | 
27 | COc1cc(O)cc2c1C(=O)OC(C)CCCCCCC2 (centres undefined) | inactive | 
28 | C=C(C)[C@H]1CC[C@]2(C(=O)O)CC[C@]3(C)C(CCC4[C@@]5(C)CCC(=O)C(C)(C)C5CC[C@]43C)C12 (some centres undefined) | inactive | 
29 | OCC1OC(Oc2cc(O)cc(/C=C/c3ccc(OC4OC(CO)C(O)C(O)C4O)cc3O)c2)C(O)C(O)C1O (centres undefined) | inactive | 
30 | CC(C)[C@](O)(c1ccc2cc(OC(F)F)c(OC(F)F)cc2c1)c1cn[nH]n1 | inactive | 
31 | C/C=C1/[C@H](O[C@@H]2O[C@H](CO)[C@@H](O)[C@H](O)[C@H]2O)OC=C(C(=O)OC)[C@H]1CC(=O)OCCc1ccc(OC(=O)C[C@@H]2C(C(=O)OC)=CO[C@@H](O[C@@H]3O[C@H](CO)[C@@H](O)[C@H](O)[C@H]3O)/C2=C/C)cc1 |  | 7.47% [at 11.6 µM]
32 | C/C(=C/CO)CC[C@H]1[C@]2(C)C[C@H](O)CC(C)(C)[C@H]2CC[C@]1(C)O | inactive | 
33 | C[C@@H]1O[C@@H](O[C@@H]2\C=C/C=C\C=C/C=C\C[C@H](C)OC(=O)/C=C\[C@H]3O[C@@H]3C[C@H](O)C[C@]3(O)C[C@@H](O)[C@@H](C(=O)O)[C@H](C2)O3)[C@H](O)[C@H](N)[C@@H]1O | inactive | 
34 | COc1cc(C)c(C(=O)O[C@@H]2[C@H](O)[C@@H](CO)O[C@H]2n2ccc(=O)[nH]c2=O)c(OC)c1 | inactive | 
35 | C=C(CCO)C(=O)OCC1OCC(OC(=O)C(=C)CCO[C@@H]2O[C@H](CO)[C@@H](O)[C@H](O)[C@H]2O)C(O)C1O (some centres undefined) | inactive | 
36 | COc1ccc(/C=C/C(=O)N2CCCC2)cc1 | inactive | 
37 | C[C@@H]1O[C@@H](OC[C@H]2O[C@@H](OCc3ccccc3)[C@H](O)[C@@H](O)[C@@H]2O)[C@H](O)[C@H](O)[C@H]1O | inactive | 
38 | CC(=O)O[C@@H]1C=C2[C@H](CC[C@@]3(C)[C@@]2(O)CC[C@H]2Cc4c([nH]c5ccccc45)[C@@]23C)O[C@@H]1C(C)(C)O | inactive | 
39 | Cc1cc(Cn2cnc3c2CC(C(=O)O)N(C(=O)C(c2ccccc2)c2ccccc2)C3)ccc1N(C)C (centres undefined) | inactive | 
